Data from PubChem BioAssay (NCI).
About 83,000 compounds went through this panel and 20% of them were active in at least one assay; those are over-represented in the sample as a whole.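 Cells were grown in 96-well plates and exposed to the test compound at a single concentration for 48 hours; results are reported as percent growth, with values below 10 considered active.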 The source made the active and inactive calls.

Key:
Experiment in all cases: NCI-60 one-dose screen, 48 h (100 = growth as untreated, 0 = no growth, -100 = all killed)
Details in all cases: 10 µM unless noted
[1] = system: NCI-H23 lung
[2] = system: NCI-H226 lung
[3] = system: NCI-H322M lung
[4] = system: HOP-62 NSCLC
[5] = system: NCI-H460 lung
[6] = system: NCI-H522 lung
[7] = system: A549/ATCC NSCLC
[8] = system: 786-0 renal
[9] = system: COLO 205 colon
[10] = system: DU-145 prostate
[11] = system: K-562 leukemia
[12] = system: MALME-3M melanoma
[13] = system: MDA-MB-231 breast
[14] = system: RXF 393 renal
[15] = system: SF-268 CNS
[16] = system: SF-295 CNS
[17] = system: SF-539 CNS
[18] = system: UACC-257 melanoma
[19] = system: M14 melanoma
[20] = system: HOP-92 NSCLC

Measured: growth

c1csc(-c2[nH]nc3c2CCc2ccccc2-3)c1
inactive: [1] 95.8% | [2] 80.9% | [3] 55.4% | [4] 91.1% | [5] 55% | [6] 101% | [7] 89.1% | [8] 103% | [10] 103% | [11] 114% | [12] 79.3% | [13] 37.2% | [14] 94.7% | [15] 101% | [16] 91.7% | [17] 82.1% | [18] 98.6% | [19] 107%
active: [9] -11.2%

N#CCc1cccc2ccccc12
inactive: [1] 109% | [2] 100% | [3] 106% | [4] 109% | [20] 87.2% | [6] 91.6% | [7] 103% | [8] 109% | [9] 115% | [10] 123% | [11] 103% | [12] 110% | [13] 103% | [14] 114% | [15] 116% | [16] 123% | [17] 101% | [18] 105% | [19] 109%

Nc1cccc2cccc([N+](=O)[O-])c12
inactive: [1] 101% | [2] 94.8% | [3] 114% | [4] 97.8% | [5] 112% | [6] 104% | [8] 100% | [9] 94.1% | [10] 118% | [12] 111% | [14] 110% | [15] 109% | [16] 95.6% | [17] 113% | [18] 100% | [19] 107%

Oc1ccc(Cl)cc1Cc1cc(Cl)ccc1O
inactive: [2] 96.7% | [3] 79.6% | [4] 70.6% | [5] 11.5% | [8] 75.5% | [9] 110% | [10] 38.2% | [11] 21.1% | [12] 16.3% | [13] 23.3% | [14] 50.4% | [15] 22.5% | [16] 41.3% | [18] 41.6% | [19] 25.2%
active: [1] -12.5% | [6] 5.48%

COc1cc(-c2ccc(-[n+]3nc(-c4ccc([N+](=O)[O-])cc4)nn3-c3ccc([N+](=O)[O-])cc3)c(OC)c2)ccc1-[n+]1nc(-c2ccc([N+](=O)[O-])cc2)nn1-c1ccc([N+](=O)[O-])cc1
active: [2] -32.5% | [4] -59.7% | [5] 3.02% | [8] 0.457% | [9] -69% | [10] -32.7% | [11] 3.89% | [12] -44.6% | [14] -39.9% | [15] -33.9% | [16] -30.7% | [17] -66.4% | [18] -42.5%
inactive: [1] 26.1% | [3] 44.3% | [7] 11.8% | [13] 51.4% | [19] 58.3%

CCCCCCCCCCCC(=O)OC(C)C(=O)NCCCC (stereo unspecified)
inactive: [1] 97.3% | [2] 86% | [3] 91.7% | [4] 94% | [20] 98.1% | [6] 104% | [7] 98.8% | [8] 101% | [9] 109% | [10] 105% | [11] 94.1% | [12] 96.4% | [13] 113% | [14] 107% | [15] 101% | [16] 102% | [17] 108% | [18] 96.4% | [19] 105%

O=Nc1ccc2ccccc2c1O
inactive: [1] 56.6% | [2] 102% | [3] 103% | [4] 95.2% | [20] 90.1% | [6] 74.7% | [7] 87.1% | [8] 98% | [9] 75.1% | [10] 94.3% | [11] 80.9% | [12] 63.4% | [13] 54.6% | [14] 93.8% | [15] 91.6% | [16] 83% | [17] 108% | [18] 18.3%

CCOC(=O)c1[nH]c(C#N)c(C(=O)OCC)c1C
inactive: [1] 101% | [2] 95.9% | [3] 93.6% | [4] 101% | [5] 114% | [6] 97.9% | [7] 98% | [8] 86.9% | [9] 131% | [10] 106% | [12] 109% | [13] 102% | [14] 90.5% | [15] 111% | [16] 89.3% | [17] 104% | [18] 104% | [19] 109%

CN(C)c1ccc(/C=C/c2sc3ccc4ccccc4c3[n+]2C)cc1
active: [1] -25.9% | [2] -29.4% | [3] -10.5% | [4] -73.3% | [5] -40.9% | [7] -14% | [8] -90.8% | [9] -85.8% | [10] -40% | [11] 0.148% | [12] -48.8% | [13] -61.5% | [14] -95.1% | [15] -65.1% | [16] -35.4% | [17] -54.6% | [18] -48.7% | [19] -76.5%

CCOc1ccc2c(c1)/C(=C\C=C\C1CC(C)C3CC(OCC)CCC3N1CC)CC(C)N2CC (stereo unspecified)
active: [3] 4.18% | [5] 8.11% | [6] -19.3% | [7] 4.18% | [9] -46.7% | [11] 4.61% | [12] -30.1% | [18] -25.2%
inactive: [1] 14.5% | [2] 18.1% | [4] 11.6% | [8] 10.3% | [10] 14.8% | [13] 13.6% | [15] 21.7% | [17] 19.5%

CC[n+]1ccc(Nc2ccc(NC(=O)c3ccc(Nc4cc[n+](CC)c5ccc([N+](=O)[O-])cc45)cc3)cc2)cc1
inactive: [1] 81.8% | [2] 92.8% | [3] 96.8% | [4] 92.8% | [5] 77% | [7] 66.1% | [8] 101% | [9] 69.8% | [10] 91.9% | [11] 48.2% | [12] 40% | [13] 114% | [14] 97.9% | [15] 86.1% | [16] 59.3% | [17] 94.5% | [18] 56.2% | [19] 83.7%

CCSc1nc2ccccc2o1
inactive: [1] 107% | [2] 106% | [3] 120% | [4] 99.4% | [20] 81.8% | [6] 94.3% | [7] 96.1% | [8] 106% | [9] 113% | [10] 111% | [11] 100% | [12] 118% | [13] 112% | [14] 110% | [15] 96.1% | [16] 113% | [17] 96.3% | [18] 106% | [19] 109%

O=[N+]([O-])c1ccc2c(c1)Cc1ccccc1-2
inactive: [1] 99.9% | [2] 108% | [3] 106% | [4] 94.8% | [5] 99.9% | [7] 94.8% | [8] 91% | [9] 116% | [10] 97.7% | [11] 94.5% | [12] 95.7% | [13] 102% | [14] 109% | [15] 95.9% | [16] 100% | [17] 100% | [18] 97.2% | [19] 106%

COC1=CC(=O)c2c(O)c3c(c(O)c2C1=O)CC(C)(O)OC3 (stereo unspecified)
active: [1] -27% | [3] 5.37% | [4] 9.06% | [20] -16.4% | [7] 2.13% | [9] -61.7% | [12] -96.6% | [16] 5.39% | [17] -2.19% | [18] 5.54%
inactive: [2] 90.1% | [6] 14.7% | [8] 34% | [10] 12.7% | [11] 13.4% | [13] 28.3% | [14] 11.1% | [15] 18.3%

O=C(Cc1nc2cc(Cl)c(Cl)cc2nc1CC(=O)c1ccccc1)c1ccccc1
inactive: [1] 77.3% | [2] 70.4% | [3] 80.9% | [4] 70.5% | [20] 67.3% | [6] 58.2% | [7] 74.4% | [8] 67.6% | [9] 76.3% | [10] 82.5% | [11] 47.4% | [12] 67.5% | [14] 81.1% | [15] 79.2% | [16] 69.5% | [17] 62.1% | [18] 93.6%

Nc1cc(-c2ccccc2)ccc1O
inactive: [1] 101% | [2] 112% | [3] 87.2% | [4] 122% | [5] 102% | [6] 96.3% | [7] 65.7% | [8] 97.8% | [9] 110% | [10] 103% | [11] 59.2% | [12] 121% | [13] 82.7% | [14] 30.3% | [15] 78.2% | [16] 134% | [17] 105% | [18] 120% | [19] 103%

N#Cc1c2ccccc2nc2ccccc12
inactive: [1] 100% | [2] 93.8% | [3] 110% | [4] 108% | [5] 101% | [6] 101% | [7] 92.8% | [8] 97.7% | [9] 107% | [10] 112% | [11] 106% | [13] 99.4% | [15] 105% | [16] 98.7% | [18] 95.2% | [19] 120%

Cc1ccc(NC2=CC(=O)C(=O)c3ccccc32)cc1
inactive: [6] 18.8% | [8] 34.8% | [11] 16.4% | [13] 49% | [14] 44.1% | [15] 41%
active: [1] -31.2% | [2] -67.9% | [3] -12.5% | [4] -86.2% | [5] 5.26% | [9] -68.5% | [10] -65.1% | [12] -76.5% | [16] -22.9% | [17] -20.4% | [18] -46.2% | [19] -63.5%
